Peg3 prom inh-1 – Peg3 promoter activity inhibition; HeLa PEG-Prom luciferase reporter, luminescence, overnight; 360,000 tested, 1.7% active; inhibition, % at 20 µM; AID 588405;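 active = inhibition of at least 50% at 20 µM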
CF NFkB inh – inhibitors of cystic fibrosis induced NF-kB; inhibition, % at 5 µM; 360,000 tested, 0.86% active; KKLEB NF-kB-GFP reporter, PAF-induced, GFP fluorescence overnight;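 active = at least 50% inhibition at 5 µM, scaled per plate between neutral and stimulator controls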;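 note: PAF is a Pseudomonas aeruginosa culture filtrate used as stimulus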
KKLEB cytotox – counter-screen for CF NF-kB inhibitors: cytotoxicity; 360,000 tested, 0.36% active; KKLEB CF airway cells viability, ATPlite luminescence, overnight; hits give low values; cells stimulated with P. aeruginosa culture filtrate; activity change (cytotoxicity), % at 5 µM;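 active = corrected activity change at or below -50% at 5 µM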
TROY NFkB inh – blocks TROY-dependent signaling in reporter cells. Q293 LMP1-TROYcd NF-kB luciferase reporter, 4 h. inhibition, % at 10 µM. 360,000 tested, 0.98% active;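 active = compounds whose plate-normalised and pattern-corrected inhibition of the luciferase reporter signal at the single screening dose is 50% or more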
HIF-2a block – inhibitors of HIF-2a; AID 624352; 786-0 RCC cells HIF-2a reporter, luciferase luminescence, overnight; 360,000 tested, 0.72% active; inhibition, % at 18.8 µM;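 active = inhibition of the luminescence signal of 40% or more relative to plate controls, in a single-dose primary screen at 18.75 µM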
TWEAK-Fn14 inh – blocks TWEAK-Fn14 interaction in a reporter cell assay; TWEAK-stimulated Fn14 reporter cells, luciferase luminescence, 8 h; inhibition, % at 10 µM; 360,000 tested, 2% active; in the data active = inhibition above about 50%
Peg3 prom inh-2 – Peg3 promoter inhibition confirmation. inhibition, % at 20 µM. shares compounds with Peg3 prom inh-1. 1,300 tested, 84% active. HeLa PEG-Prom luciferase reporter, luminescence, overnight;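 active = at 20 µM dose, 40% or more inhibition averaged across four replicates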
CF NFkB inh conf – CF NF-kB inhibition confirmation, single concentration. shares compounds with CF NFkB inh. KKLEB CF airway cells, PAF-induced NF-kB-GFP fluorescence, overnight. inhibition, % at 5 µM. 1,300 tested, 64% active. AID 602472; in the data active = inhibition above about 40%;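 note: stimulus PAF is a Pseudomonas aeruginosa filtrate and not platelet activating factor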
Mdm2-MdmX confirm – Mdm2/MdmX (human) interaction inhibition, confirmed; AID 504601; SaOS-2 split-luciferase Mdm2/MdmX complementation, luminescence; 740 tested, 99% active; inhibition, % at 8 µM; shares compounds with HIF-2a block;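 active = mean inhibition of the luminescence signal across two replicates at or above 26 percent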
Target sequence (O15151 whole entry, looked up): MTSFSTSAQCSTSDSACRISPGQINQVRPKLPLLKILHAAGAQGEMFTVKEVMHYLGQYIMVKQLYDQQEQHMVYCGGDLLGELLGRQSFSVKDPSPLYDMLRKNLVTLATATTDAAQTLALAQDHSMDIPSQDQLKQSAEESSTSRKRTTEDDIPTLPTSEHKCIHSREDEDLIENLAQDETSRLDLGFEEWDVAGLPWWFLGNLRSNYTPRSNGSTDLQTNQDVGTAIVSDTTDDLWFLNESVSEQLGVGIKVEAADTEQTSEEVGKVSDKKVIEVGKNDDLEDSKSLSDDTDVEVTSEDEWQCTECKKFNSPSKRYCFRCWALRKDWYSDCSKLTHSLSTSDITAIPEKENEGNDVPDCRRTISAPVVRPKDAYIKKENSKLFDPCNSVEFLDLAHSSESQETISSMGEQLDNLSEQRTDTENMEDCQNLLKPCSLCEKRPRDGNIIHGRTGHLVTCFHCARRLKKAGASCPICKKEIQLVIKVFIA
Target sequence (Q00987 whole entry, looked up): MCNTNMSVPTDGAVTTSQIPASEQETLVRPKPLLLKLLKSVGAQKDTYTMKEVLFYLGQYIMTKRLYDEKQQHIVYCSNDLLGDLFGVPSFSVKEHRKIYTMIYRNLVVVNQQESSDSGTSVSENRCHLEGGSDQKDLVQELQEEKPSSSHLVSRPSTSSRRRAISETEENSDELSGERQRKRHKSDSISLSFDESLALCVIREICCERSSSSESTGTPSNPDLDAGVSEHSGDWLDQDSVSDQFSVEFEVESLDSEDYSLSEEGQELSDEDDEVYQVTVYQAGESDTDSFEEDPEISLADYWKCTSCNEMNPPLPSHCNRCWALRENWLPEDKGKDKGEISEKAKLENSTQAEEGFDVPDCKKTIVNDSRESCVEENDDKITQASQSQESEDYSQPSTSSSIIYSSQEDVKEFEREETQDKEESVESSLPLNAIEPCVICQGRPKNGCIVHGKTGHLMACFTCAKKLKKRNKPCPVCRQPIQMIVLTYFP
HIF-2a inh conf – HIF-2a inhibition, single concentration confirmation; shares compounds with HIF-2a block; 786-0 RCC cells, HIF-2a luciferase reporter luminescence, overnight; inhibition, % at 18.8 µM; 1,800 tested, 56% active;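 active = mean inhibition across four replicates of at least 40 percent at the single tested concentration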
HIF-1a counter – counter-screen for HIF-2a inhibitors: HIF-1a inhibition in MiaPaCa-2 cells. shares compounds with HIF-2a block. MiaPaCa-2 HIF-1a luciferase reporter, desferoxamine, overnight. inhibition, % at 18.8 µM. 1,800 tested, 72% active. AID 651589;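 active = mean inhibition of the reporter signal across four replicates at the single tested dose of 50% or more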
Of the large screens only hits and unclear results are named; the others gave an inactive call (follow-up assays come after a bar, where shown). Rows were chosen to be rich in hits. Some 3.9% of all compounds tested hit in one or more screens of this group.

CN(C)CC(C(=O)Cc1ccccc1)c1ccccc1 (stereo not drawn)	Peg3 prom inh-1 101, CF NFkB inh 59, HIF-2a block 97 | CF NFkB inh conf inactive | HIF-2a inh conf inactive | HIF-1a counter 106
COC(/C(C)=C/C=C/C(C)=C/c1coc(C)n1)C(C)C1CC(O)C2(C)OC2C=CC(C)C2CC(CC(=O)O2)CC2OC2C(=O)O1 (stereo not drawn)	none
COc1ccc(Oc2cc(NC(=O)c3nn(C)cc3[N+](=O)[O-])cc([N+](=O)[O-])c2)cc1	Peg3 prom inh-1 104, CF NFkB inh 59, HIF-2a block 94 | CF NFkB inh conf 108 | Mdm2-MdmX confirm 84
Cc1ccc(-c2cc(-c3ccc(C)cc3)[n+](-c3ccccc3)c(-c3ccc(C)cc3)c2)cc1	Peg3 prom inh-1 80, TROY NFkB inh 71, HIF-2a block 57, TWEAK-Fn14 inh 92 | Peg3 prom inh-2 94
N#Cc1ccc(Cn2cc(C=O)c3ccccc32)cc1	Peg3 prom inh-1 73.6 | Peg3 prom inh-2 60.6
CC(=O)OC1CC2(O)C3CCC4CC(O)CCC4(C)C3CCC2(C)C1C1=CC(=O)OC1 (stereo not drawn)	Peg3 prom inh-1 97, CF NFkB inh 90, HIF-2a block 69, TWEAK-Fn14 inh 85 | Peg3 prom inh-2 99
Cc1nc(-c2cccc(CN(C)C(=O)Oc3ccc([N+](=O)[O-])cc3)c2)no1	none (no result: Peg3 prom inh-1, CF NFkB inh, KKLEB cytotox)
C=CC[C@@H](CC/C=C/C=C/CC/C=C\[C@@H]1CSC([C@@H]2C[C@@H]2C)=N1)OC	CF NFkB inh 54 | CF NFkB inh conf 48
COc1ccc(C(c2nnnn2-c2ccc(OC)cc2)N2CCC(n3c(=O)[nH]c4ccccc43)CC2)cc1 (stereo not drawn)	Peg3 prom inh-1 68, CF NFkB inh 92 | CF NFkB inh conf 90
COc1cc2c(c(OC)c1OC)-c1ccc(O)cc1C(NC(C)=O)CC2 (stereo not drawn)	CF NFkB inh 67 | CF NFkB inh conf 88
O=C(COc1ccc(S(=O)(=O)N2CCCCC2)cc1)N1CCN(Cc2ccccc2)CC1	none
CN1CCN2c3ccccc3CC3(C(=O)N(C)C(=O)N(C)C3=O)C2C1 (stereo not drawn)	none
CCN(CC)C(=O)Cn1cc(/C=C2\C(=O)NC(=O)N(c3ccccc3F)C2=O)c2ccccc21	Peg3 prom inh-1 58, HIF-2a block 44, TWEAK-Fn14 inh 66 | Peg3 prom inh-2 92
N#Cc1c(Br)n(C2OC(CO)C(O)C2O)c2ncnc(N)c12 (stereo not drawn)	Peg3 prom inh-1 61, CF NFkB inh 73 | CF NFkB inh conf 84
C[C@H]1CCC[C@H](O)CCCCCc2cc(O)cc(O)c2C(=O)O1	none
COC(=O)C1=C(c2ccc(F)cc2OCc2ccccc2)C[C@@H]2CC[C@H]1N2C(=O)NCc1ccccc1Cl	none
O=c1c2ccccc2nc(CSc2ncnc3nc[nH]c23)n1-c1ccc(Cl)c(Cl)c1	Peg3 prom inh-1 60.2 | Peg3 prom inh-2 45.1
Cc1ccc2[nH]c(C)c(CCNCc3cccnc3)c2c1	none
CCOc1ccc(-n2c(-c3cccs3)nc3ccccc3c2=O)cc1	none
CC12C=CC(=O)CC1CCC1C2CCC2(C)C(O)C(O)CC12 (stereo not drawn)	none
CC(=O)Nc1ccc(OC(=O)N(C)c2ccc(C)cc2)cc1	none
O=C(Cc1cccs1)N1Cc2ccccc2-n2nncc2C1	none
COc1ccc2[nH]c(C)c(CCNCc3cccnc3)c2c1	none
CC1=CC2OC3CC4OC(=O)C=CC=CC(C(C)O)OCC(O)C(C)CC(=O)OCC2(CC1O)C4(C)C31CO1 (stereo not drawn)	Peg3 prom inh-1 96.5, CF NFkB inh 85.5, KKLEB cytotox -51.8, TROY NFkB inh 84.2, HIF-2a block 75.8, TWEAK-Fn14 inh 99.3 | Peg3 prom inh-2 97.7 | HIF-2a inh conf 73.3 | HIF-1a counter 105.2
C[C@H]1CCC[C@@H](O)CCC/C=C/c2cc(O)cc(O)c2C(=O)O1	Peg3 prom inh-1 64, CF NFkB inh 51, TWEAK-Fn14 inh 59 | CF NFkB inh conf 46
Cc1cccc(C)c1-n1nnnc1C(c1ccccc1OC(F)(F)F)N1CCC(n2c(=O)[nH]c3ccccc32)CC1 (stereo not drawn)	Peg3 prom inh-1 52, CF NFkB inh 73 | Peg3 prom inh-2 68 | CF NFkB inh conf inactive
CC12CC(=O)C3C(CCC4CC(=O)C=CC43C)C1CCC2=O (stereo not drawn)	CF NFkB inh 65.9 | CF NFkB inh conf inactive
CC(=O)OC1CC[C@]2(C#N)[C@H]3CC[C@]4(C)[C@H](C5C=CC(=O)O5)CCC4(O)C3CCC2(O)C1 (stereo partly drawn)	Peg3 prom inh-1 75.6 | Peg3 prom inh-2 86.6
CCC(=O)c1cn(Cc2ccc(C#N)cc2)c2ccccc12	none
COc1cccc(OP(=O)(Nc2ccccc2)Oc2cccc(OC)c2)c1	none
CCC(=NCCCN1CCOCC1)c1c(O)n(-c2ccccc2C)c(=O)[nH]c1=O	none
O=c1[nH]c(=O)n(Cc2ccco2)c(O)c1C=NCc1ccc2c(c1)OCO2	none
